Reference: PubChem BioAssay AID1347076 (National Center for Advancing Translational Sciences (NCATS), 2019)
In all, about 400,000 compounds went through this assay and about 13,000 (3.2%) were called active. About 18% were inconclusive and are not listed. The sample as a whole holds a higher share of actives than the screen did. A number with no mark means an inactive call. Calls come from the whole dose curve; as a rule, active = well fitted cell-killing curve with a large enough effect; inconclusive = small, poorly fitted or top-dose-only effect, or effect the other way; inactive = flat fitted curve, though single readings scatter.

Assay: qHTS assay for MDR1-selective chemotherapeutics: Primary screen using the drug-selected MDR subline cells KB-V1; note: nearly all actives have a fitted effect of over 60% in size
Conditions: KB-V1 MDR cells viability, CellTiter-Glo, 72 h; series mostly up to 46.1 µM; activity change, negative = cytotoxicity: at the top concentration
Outline: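 Cells of the MDR subline KB-V1 are plated, dosed with compound at multiple concentrations, and incubated 72 h at 37 degrees C; CellTiter-Glo is then added and luminescence read after 10 min.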
% is set by controls: 0 for no effect and ±100 for the full control effect; potency is the fitted concentration of half-maximal effect.

| Structure (SMILES) | activity change, negative = cytotoxicity [%] | Potency |
| --- | --- | --- |
| CCOC(=O)C1(C)CCCN(C(=O)c2ccc(N(C)C)cc2)C1 (centres undefined) | 3.14 | – |
| CC(C)Oc1cccc(-c2cnc(N3CCC(C(N)=O)CC3)s2)c1 | 0 | – |
| CC1Cc2ccccc2N1C(=O)CSc1nc2ccccc2o1 (centres undefined) | – | 14.6 µM (active) |
| COc1cc(C)cc(CN2CCC(Cc3ccccc3)CC2)c1O | -10.3 | – |
| CC1(C)CC(=O)C=C(c2ccc(COC(=O)c3cc(F)cc(F)c3)cc2)C1=O | -6.38 | – |
| Nc1nc2ncccn2c1-c1ccccc1 | -4.04 | – |
| Cc1ccc(NC(=O)Cn2nnc(C(=O)NCc3ccco3)c2N)c(C)c1 | 20.9 | – |
| Cc1ccc(C(=O)N/C(=C/c2ccc(-c3cccc([N+](=O)[O-])c3)o2)C(=O)NCCCN(C)C)cc1 | -1.53 | – |
| COc1ccc(NC(=O)C2(C)Cc3c(-c4cccc(NC(C)=O)c4)ccnc3O2)cc1 (centres undefined) | 0 | – |
| Cc1cccc(OCCSc2nc3ccccc3n2CC(=O)N2CCCCC2)c1C | 5.3 | – |
| CN(C)C(=O)COC(=O)c1cccc(S(=O)(=O)N2CC3(C)CC2CC(C)(C)C3)c1 (centres undefined) | -7.77 | – |
| O=C1C(Sc2cccc(F)c2)=C[C@@]2(O)CC[C@@H](O)[C@]1(Sc1cccc(F)c1)[C@H]2O | -13.7 | – |
| CC(=O)c1ccc(Nc2nc(C(N)c3ccccc3)cs2)cc1 (centres undefined) | -0.67 | – |
| O=S1(=O)C[C@@H](N2CCN(CCO)CC2)[C@H](COCc2ccccc2)N1 | – | inactive |
| Cc1nnc(NC(=O)CSc2nccn2-c2cccc(C)c2C)s1 | – | 9.2 µM (active) |
| O=C(OCc1ccccc1)N1CCC2CC1c1cc(N3CCN(S(=O)(=O)c4cc(Cl)cc(Cl)c4)CC3)ccc12 (centres undefined) | -9.13 | – |
| CCC1(C)CC(=O)c2c(ccc3oc(C(=O)Nc4ccc(C(C)=O)cc4)c(C)c23)O1 (centres undefined) | -20.1 | – |
| COC(=O)c1ccc2nc(-c3ccc(C)cc3)c(Cc3ccc(OC)cc3C)n2c1 | -24.1 | – |
| COC(=O)c1ccc(CSc2nc3ccccc3c(=O)n2-c2cccc(OC)c2)o1 | 3.77 | – |
| Cc1sc2ncnc(SCC(=O)NC3CCS(=O)(=O)C3)c2c1C (centres undefined) | -1.3 | – |
| CC(C)[C@H](NC(=O)c1ccccc1F)C(=O)Nc1cccc(S(=O)(=O)N2CCOCC2)c1 | -24.2 | – |
| O=C(c1ccco1)N(Cc1cccs1)c1ccc(O)cc1 | -11.9 | – |
| COc1ccc(N=Cc2c(O)[nH]c3ccccc23)cc1OC | – | 6.51 µM (active) |
| CCN(CCCNC(=O)c1c(C)oc2ncn(CC(C)C)c(=O)c12)Cc1ccccc1 | 2.97 | – |
| COc1ccc(S(=O)(=O)N2CCN(C(=S)NCC3CCCO3)CC2)cc1OC (centres undefined) | -5.5 | – |

| Structure (SMILES) | activity change, negative = cytotoxicity [%] | Potency |
| --- | --- | --- |
| CCn1cc(C(=O)N(C)Cc2ccccc2)c(=O)c2cc(S(=O)(=O)N3CCCCCC3)ccc21 | 0 | – |
| COc1ccc(Nc2ncnc3ccc(Br)cc23)c(OC)c1 | 0.531 | – |
| COc1ccc([C@H]2N[C@]3(CCCN(Cc4ccco4)C3=O)[C@H]3C(=O)N(C)C(=O)[C@@H]23)cc1 | 0 | – |
| CN(Cc1ccccc1)C(=O)CCS(=O)(=O)c1cc(Br)cc2c1N(C(=O)C1CC1)CC2 | -12.9 | – |
| COc1cccc(NC(=O)CN(C)C(=O)/C=C/c2cn(-c3ccccc3)nc2-c2cccs2)c1 | -25.7 | – |
| O=C(Nc1ncc2c(n1)-c1ccccc1OC2)c1ccc(Cl)cc1 | -0.505 | – |
| CN(C(=O)Cn1nnc(-c2ccc(F)cc2)n1)C1CCS(=O)(=O)C1 (centres undefined) | 12.2 | – |
| CC1=C(C(=O)N2CCOCC2)CC(CC(=O)NCC2CCCCC2)C(=O)N1Cc1ccc(F)cc1 (centres undefined) | 7.51 | – |
| Cc1ccc(OCC(=O)NC(C)c2ccccc2)cc1C (centres undefined) | 17.2 | – |
| Cc1cccc(C(=O)Nc2ccc(-c3nc4ccccc4s3)c(C)c2)c1 | 17.3 | – |
| NS(=O)(=O)c1ccc(NC(=O)C(=O)Nc2ccc3nc4n(c(=O)c3c2)CCCCC4)cc1 | 17.5 | – |
| COc1cc(CNCCSc2nnnn2C)ccc1OCc1ccc(Cl)cc1Cl | 0 | – |
| O=c1c2ccccc2nc2n1C(CSCc1cccc(C(F)(F)F)c1)CS2 (centres undefined) | – | 2.59 µM (active) |
| COc1cc(NC(=O)C2=C(C)OCCS2)c(Cl)cc1C(=O)NCCCN1CCCC(C)C1 (centres undefined) | -18.3 | – |
| CCOc1ccc(NC(=O)C(CC(C)C)N2Cc3ccccc3C2=O)cc1 (centres undefined) | -6.07 | – |
| Cc1cc(Br)ccc1NC(=O)CCCOc1cc(=O)n(C)c2ccccc12 | -28.2 | – |
| CN(CC(=O)Nc1cccc(F)c1)CC(=O)Nc1cccc([N+](=O)[O-])c1 | – | 11.6 µM (active) |
| CCOc1ccccc1CNC(=O)c1cnc2c(-c3ccc(OCC)c(OCC)c3)c(C)nn2c1C | 0.381 | – |
| Cc1cc(C)c2cc(CN(Cc3nnnn3Cc3ccc(F)cc3)C3CCCC3)c(=O)[nH]c2c1 | -1.44 | – |
| CCOC(=O)N1CCN(C(c2cccnc2)c2ccc3cccnc3c2O)CC1 (centres undefined) | – | 16.4 µM (active) |
| COc1ccc(-c2nnc(SCC(=O)Nc3ccc(C(C)C)cc3)nc2-c2ccc(OC)c(OC)c2)cc1OC | 10.8 | – |
| Cc1nn(-c2ccccc2)c(C)c1/C=C/C(=O)OC(C)C(N)=O (centres undefined) | – | 23.1 µM (active) |
| O=C(NC1CCCC1)C1c2ccccc2OCC(=O)N1Cc1ccccc1 (centres undefined) | -6.86 | – |
| COC(=O)c1sccc1S(=O)(=O)N(CC(=O)Nc1ccc(C)c(F)c1)c1ccc(C)c(C)c1 | -27.7 | – |
